The nature of experiment [1]: qHTS assay to identify small molecule agonists of the estrogen receptor alpha (ER-alpha) signaling pathway in the presence of an antagonist - cell viability counter screen (AID 1259386).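 Also: series mostly up to about 92 µM; cells exposed to compounds for 22 h at 37 °C before the viability read; nearly all actives have a fitted effect of over 30% in size.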 An outline of the steps:
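Read-out: CellTiter-Fluor fluorescence after 1hr reagent incubation, measured in the same wells as the luciferase readout. VM7Luc4E2 cells were exposed to 15 compound concentrations with 10.0nM ICI-182,780 for 22hr at 37C.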

Experiment [2] addresses Progesterone receptor (Homo sapiens) (UniProt P06401). The experiment in a line: qHTS assay to identify small molecule agonists of the progesterone receptor (PR) signaling pathway (AID 1346784; calls by dose curve; also: nearly all actives have a fitted effect of over 30% in size). An outline of the steps: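 HEK 293T PR-UAS-bla reporter cells, 2% charcoal-stripped FBS; 6 hr settle at 37C/5% CO2, compound (DMSO) 16 hr, LiveBLAzer B/G FRET substrate 2 hr RT, fluorescence intensity read.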

The nature of experiment [3]: qHTS assay to identify small molecule antagonists of the progesterone receptor (PR) signaling pathway - cell viability counter screen (AID 1346798). Also: series mostly up to about 92 µM; nearly all actives have a fitted effect of over 50% in size. Put shortly:
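Luminescence readout (CellTiter-Glo, 30 min, RT) of viability in PR-UAS-bla HEK293T cells exposed to compound and R5020 agonist for 16 hr at 37C, 5% CO2; run in the same wells as the beta-lactamase reporter read.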
Background: In qHTS, concentration-response curves come from the screen itself.

Experiment [4] is described as follows: qHTS assay to identify small molecule agonists of the progesterone receptor (PR) signaling pathway - cell viability counter screen (AID 1346799; calls by dose curve; also: nearly all actives have a fitted effect of over 45% in size). An outline of the steps:
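HEK293T PR-UAS-bla, 3,000 cells/well, 2% charcoal-stripped FBS; 6 h settle, compound 16 h at 37C/5% CO2; LiveBLAzer 2 h RT, then CellTiter-Glo 30 min RT, luminescence read.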

A short description of experiment [5]: qHTS assay to identify small molecule antagonists of the TGF-beta/Smad signaling pathway - cell viability counter screen (AID 1346824). Also: nearly all actives have a fitted effect of over 50% in size. Put shortly: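 Cytotoxicity counter-screen run in the same wells as the beta-lactamase Smad reporter read: CellTiter-Glo luminescence after 30 min at room temperature. HEK 293T SBE-bla cells had 5 hr compound exposure at 37 C with TGF-beta1 (0.25 ng/mL stock).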

Experiment [6] is described as follows: qHTS assay to identify small molecule agonists of the TGF-beta/Smad signaling pathway (AID 1346859; active = well fitted activation curve with a large enough effect in the signal ratio in the repeat runs, not every such curve was filed as active; the % refers to the signal ratio; also: series mostly up to about 77 µM). Put shortly:
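Read-out: fluorescence at 460 and 530 nm (405 nm excitation) after a 2 hr room-temperature incubation with beta-lactamase FRET substrate. SBE-bla HEK 293T cells had been treated with test compounds for 5 hr at 37 C.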

The target of experiment [7] is Thyrotropin-releasing hormone receptor (Homo sapiens) (UniProt P34981). Description: qHTS assay to identify small molecule antagonists of the thyrotropin-releasing hormone receptor (TRHR) signaling pathway (AID 1346877; active = well fitted inhibition curve with a large enough effect in the repeat runs, not every such curve was filed as active; also: series mostly up to about 51 µM). Put shortly:
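HEK293/TRHR cells, 18 h, 37 °C; Ca2+ dye 2 h; cpd 5 min RT; TRH 1 nM final; fluorescence read 3 min, 1 s intervals; 15 concs, triplicate.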

For experiment [8] the target is unchanged. The experiment in a line: qHTS assay to identify small molecule agonists of the thyrotropin-releasing hormone receptor (TRHR) signaling pathway (AID 1346891; calls by dose curve;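 also: HEK293 cells expressing TRHR with calcium dye readout; series mostly up to about 58 µM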). An outline of the steps: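 HEK293/TRHR cells, 1500 per well, 18 h 37 °C; Ca dye 2 h 37 °C; pin-tool compound addition (agonist mode); kinetic fluorescence 3 min, 1 s reads; 15 concentrations, triplicate.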

The nature of experiment [9]: Human pregnane X receptor (PXR) small molecule agonists, qHTS cell viability counter screen (AID 1346977). Also: nearly all actives have a fitted effect of over 50% in size. Also: potency is read from the fitted curve at half-maximal effect. Put shortly: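 Fluorescence read-out (CellTiter-Fluor) of viability in PXR-Luc HepG2 cells, multiplexed with the luciferase agonist read. Compounds in DMSO added after 5hr plating; 24hr total exposure at 37C, 5% CO2.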
Experiment [10] is described as follows: Caspase-3/7 induction in HepG2 cells by small molecules, qHTS assay (AID 1346978). Also: nearly all actives have a fitted effect of over 15% in size. An outline of the steps:
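Caspase-3/7 induction was measured by Caspase-Glo 3/7 luminescence (30 min, room temperature) after a 17 hr compound exposure of wild-type HepG2 cells seeded at 2,000 per well and pre-incubated 5 hr.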

Experiment [11] in a line: Caspase-3/7 induction in CHO-K1 cells by small molecules, qHTS assay (AID 1346980). Also: nearly all actives have a fitted effect of over 15% in size. An outline of the steps: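 Luminescent Caspase-Glo 3/7 read (30min, room temperature) quantified apoptosis induction. Cells were wild-type CHO-K1, treated with compound for 17hr at 37 C and 5% CO2.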
Experiment [12] can be described thus: Caspase-3/7 induction in HepG2 cells by small molecules, qHTS cell viability counter screen (AID 1346981). Also: nearly all actives have a fitted effect of over 30% in size. Also: potency is read from the fitted curve at half-maximal effect. Put shortly:
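Fluorescence read-out of live-cell protease activity (CellTiter-Fluor) after 1 hr with reagent. This was measured in the same wells as the caspase-3/7 luminescence, on HepG2 cells exposed to DMSO-dissolved compounds for 16 hr at 37 C.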

For experiment [13], the target named is Nuclear receptor subfamily 1 group I member 2 (Homo sapiens) (UniProt O75469). The experiment in a line: Human pregnane X receptor (PXR) small molecule agonists, qHTS assay (AID 1346982). Also: nearly all actives have a fitted effect of over 35% in size. Also: potency is read from the fitted curve at half-maximal effect. Put shortly:
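HepG2 PXR-Luc reporter line, 5% charcoal-stripped FBS; 5 hr pre-incubation, compound (DMSO) 24 hr at 37 C/5% CO2; ONE-Glo 30 min RT; luminescence read-out.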

For experiment [14] the target is unchanged. The experiment in a line: CYP3A4 induction through human pregnane X receptor (PXR) by small molecules, qHTS assay (AID 1346984). Also: nearly all actives have a fitted effect of over 40% in size. Put shortly:
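HepG2-derived DPX-2 line carrying PXR plus a CYP3A4-promoter luciferase reporter; cells plated 5 hr, compound-exposed 24 hr at 37C. CYP3A4 activity probed with 3uM (final) Luciferin-IPA for 3hr, then luciferase read after One-Glo.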

The target is the same in experiment [15]. The experiment in a line: Human pregnane X receptor (PXR) activation by small molecules, qHTS assay (AID 1346985). Also: nearly all actives have a fitted effect of over 40% in size. Put shortly:
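DPX-2 cells (HepG2 co-transfected with a PXR response element and a CYP3A4-promoter luciferase construct) were seeded at 2,000 per well, rested 5 hr at 37C, then exposed to DMSO-dissolved compounds for 24 hr. Activation was read as luciferase luminescence.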

A short description of experiment [16]: qHTS assay to identify small molecule agonists of the TGF-beta/Smad signaling pathway - cell viability counter screen (AID 1346829). Also: top concentration of the series differs between compounds; nearly all actives have a fitted effect of over 45% in size. Put shortly: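 Same-well cytotoxicity: CellTiter-Glo added after the 2 hr room-temperature beta-lactamase substrate step, luminescence measured 30 min later; cells had 5 hr of compound at 37 C.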
Experiment [17] can be described thus: Caspase-3/7 induction in CHO-K1 cells by small molecules, qHTS cell viability counter screen (AID 1346979). Also: nearly all actives have a fitted effect of over 35% in size. Also: potency is read from the fitted curve at half-maximal effect. An outline of the steps:
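CHO-K1 wt, 1,500 cells/well; 5hr pre-incubation 37C/5% CO2; compound pin transfer (DMSO); 16hr exposure; CellTiter-Fluor added, 1hr, fluorescence read.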

For experiment [18], the target named is Nuclear receptor subfamily 1 group I member 2 (Rattus norvegicus) (UniProt Q9R1A7). Description: Rat pregnane X receptor (rPXR) activation by small molecules, qHTS assay (AID 1346983). Also: nearly all actives have a fitted effect of over 20% in size. Conditions: rPXR luciferase reporter cells, One-Glo luminescence, 24 h; max activation: hits give high values. An outline of the steps: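 Luminescent readout (One-Glo luciferase, 30 min room temperature) followed 24 hr compound treatment at 37 C of rPXR cells plated 2,000 per well and preincubated 5hr; qHTS format with compounds delivered in DMSO.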
Chain of Nuclear receptor subfamily 1 group I member 2 (Rattus norvegicus) (Q9R1A7 whole entry, looked up): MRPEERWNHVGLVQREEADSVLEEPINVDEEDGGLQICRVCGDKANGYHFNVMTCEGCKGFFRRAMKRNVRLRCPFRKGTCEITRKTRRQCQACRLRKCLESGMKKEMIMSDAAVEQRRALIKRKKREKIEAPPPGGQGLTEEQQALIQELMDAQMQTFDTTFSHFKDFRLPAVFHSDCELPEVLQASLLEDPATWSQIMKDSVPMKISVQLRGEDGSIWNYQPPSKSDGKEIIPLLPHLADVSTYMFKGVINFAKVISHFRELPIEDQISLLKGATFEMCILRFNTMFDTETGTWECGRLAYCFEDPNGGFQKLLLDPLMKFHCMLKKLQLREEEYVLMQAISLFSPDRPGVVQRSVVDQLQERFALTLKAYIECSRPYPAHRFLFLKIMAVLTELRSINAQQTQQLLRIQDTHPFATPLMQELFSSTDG

The target in experiment [19] is Progesterone receptor (Homo sapiens) (UniProt P06401). The experiment in a line: qHTS assay to identify small molecule antagonists of the progesterone receptor (PR) signaling pathway (AID 1346795; active = well fitted inhibition curve with a large enough effect in the signal ratio in the repeat runs, not every such curve was filed as active; the % refers to the signal ratio). An outline of the steps:
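Beta-lactamase reporter, HEK293T PR-UAS-bla line; 2% charcoal-stripped FBS; 6 hr pre-incubation, 37C/5% CO2. Compound + R5020 1 nM final, 16 hr. LiveBLAzer B/G FRET substrate, 2 hr RT; fluorescence intensity read.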

Values without a mark were called inactive. Results filed as inconclusive are left out. Activity calls are given as the source filed them. Unless noted, calls follow the shape of the dose curve; as a rule, active = well fitted curve in the direction sought with a large enough effect in the repeat runs; inconclusive = weak or mixed curves; inactive = no such curve, though single readings can be large; an effect the other way counts as inactive or inconclusive.
% is scaled to controls: 0 for no effect and ±100 for the full control effect.

Chain of Thyrotropin-releasing hormone receptor (Homo sapiens) (P34981 whole entry, looked up): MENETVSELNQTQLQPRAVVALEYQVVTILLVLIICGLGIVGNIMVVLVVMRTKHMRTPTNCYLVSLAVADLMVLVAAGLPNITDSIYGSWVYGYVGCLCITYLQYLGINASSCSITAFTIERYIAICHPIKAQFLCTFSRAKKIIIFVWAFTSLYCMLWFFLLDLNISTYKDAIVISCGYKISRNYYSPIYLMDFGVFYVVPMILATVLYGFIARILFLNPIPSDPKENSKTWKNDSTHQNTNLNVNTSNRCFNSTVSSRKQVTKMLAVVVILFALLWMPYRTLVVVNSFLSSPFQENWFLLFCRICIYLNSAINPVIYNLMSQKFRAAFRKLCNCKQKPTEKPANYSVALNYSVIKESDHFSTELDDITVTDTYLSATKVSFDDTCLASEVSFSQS
Chain of Nuclear receptor subfamily 1 group I member 2 (Homo sapiens) (O75469 whole entry, looked up): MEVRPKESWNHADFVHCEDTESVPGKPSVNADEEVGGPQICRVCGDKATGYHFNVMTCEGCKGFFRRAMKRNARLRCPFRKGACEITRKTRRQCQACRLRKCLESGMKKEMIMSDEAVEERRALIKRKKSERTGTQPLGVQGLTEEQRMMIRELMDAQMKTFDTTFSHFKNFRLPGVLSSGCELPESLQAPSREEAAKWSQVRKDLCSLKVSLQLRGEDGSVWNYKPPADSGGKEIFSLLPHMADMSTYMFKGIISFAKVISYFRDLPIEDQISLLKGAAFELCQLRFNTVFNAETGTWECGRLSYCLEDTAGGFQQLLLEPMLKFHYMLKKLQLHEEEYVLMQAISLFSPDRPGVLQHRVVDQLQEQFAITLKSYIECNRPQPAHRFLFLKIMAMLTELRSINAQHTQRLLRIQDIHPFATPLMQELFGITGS
Chain of Progesterone receptor (Homo sapiens) (P06401 whole entry, looked up): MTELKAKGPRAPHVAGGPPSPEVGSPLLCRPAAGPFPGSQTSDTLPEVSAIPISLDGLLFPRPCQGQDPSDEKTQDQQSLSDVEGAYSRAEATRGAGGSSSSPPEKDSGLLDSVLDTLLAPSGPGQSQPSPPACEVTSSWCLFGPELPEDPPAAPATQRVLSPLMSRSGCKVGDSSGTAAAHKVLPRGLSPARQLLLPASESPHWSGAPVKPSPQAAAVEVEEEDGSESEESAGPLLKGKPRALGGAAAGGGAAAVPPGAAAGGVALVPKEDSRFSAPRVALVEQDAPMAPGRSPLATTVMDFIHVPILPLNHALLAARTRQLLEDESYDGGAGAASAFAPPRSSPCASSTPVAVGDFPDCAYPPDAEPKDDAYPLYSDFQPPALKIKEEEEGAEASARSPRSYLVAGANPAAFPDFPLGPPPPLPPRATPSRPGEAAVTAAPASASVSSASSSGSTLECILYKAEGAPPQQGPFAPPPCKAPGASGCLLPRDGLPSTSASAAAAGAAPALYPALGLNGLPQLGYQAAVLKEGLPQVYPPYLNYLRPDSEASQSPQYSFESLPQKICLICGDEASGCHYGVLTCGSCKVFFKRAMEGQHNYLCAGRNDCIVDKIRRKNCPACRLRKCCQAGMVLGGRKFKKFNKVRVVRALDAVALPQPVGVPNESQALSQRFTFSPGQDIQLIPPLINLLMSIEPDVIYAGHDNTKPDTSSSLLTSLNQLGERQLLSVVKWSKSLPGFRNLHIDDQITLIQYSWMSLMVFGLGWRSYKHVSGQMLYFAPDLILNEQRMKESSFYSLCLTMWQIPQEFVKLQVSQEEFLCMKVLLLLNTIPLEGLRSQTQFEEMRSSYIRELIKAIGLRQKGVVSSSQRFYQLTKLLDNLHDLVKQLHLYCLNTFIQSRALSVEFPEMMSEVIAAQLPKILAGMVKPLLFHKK

On to `CC(O)(CS(=O)(=O)c1ccc(F)cc1)C(=O)Nc1ccc(C#N)c(C(F)(F)F)c1` (stereo not drawn), for which the Potency result in experiment [1], in experiment [2], in experiment [3], in [4], in experiment [5] and in [7] was “inactive” each time. In addition, the Potency result in experiment [8], in experiment [9], in experiment [10], in [11], in experiment [12] and in [14] was “inactive” throughout. Besides, the Potency result in [15] is “inactive”. The molecule was called inactive in [6]. In addition, the Potency in experiment [13] is 31.8 µM (active).

As to `BrCC(Br)C1CCC(Br)C(Br)C1` (stereo not drawn), the Potency entry in experiment [1], in [2], in [3], in experiment [4], in [16] and in experiment [7] was “inactive” throughout. Also, the Potency entry in experiment [8], in experiment [9], in [10], in [17], in [11] and in [12] was “inactive” each time. Further, the outcome in [6] was inactive. The Potency in experiment [13] was 48.3 µM (active).

Consider `O=C(Nc1ccccc1)Nc1ccnc(Cl)c1`, for which the Potency result in experiment [2], in experiment [16], in experiment [10] and in experiment [11] was “inactive” each time. The outcome in experiment [6] was inactive. In addition, the figures for the Potency in [9], in experiment [17] and in experiment [13] were 43.3 µM (active), 48.6 µM (active) and 30.6 µM (active), respectively.

For `O=C1NCN(c2ccccc2)C12CCN(CCCOc1ccc(F)cc1)CC2`, the Potency entry in experiment [2], in experiment [3], in experiment [4], in [5], in experiment [10] and in experiment [11] was “inactive” each time. For the same molecule, the Potency result in experiment [14] and in experiment [15] was “inactive” in each case. Further, in [6], the call was inactive. Moreover, the Potency in experiment [9] is 6.68 µM (active); in experiment [17], 26.6 µM (active); in [12], 7.5 µM (active); in [13], 5.96 µM (active). The max activation in experiment [18] was -0.12%.

Regarding `CN(N=O)c1ccc([N+](=O)[O-])cc1`, the Potency result in experiment [2], in experiment [19], in [3], in experiment [4], in experiment [5] and in [16] was “inactive” in each case. Further, the Potency entry in experiment [7], in experiment [9], in [10], in experiment [17], in [11] and in [12] was “inactive” throughout. Moreover, the Potency entry in [13] was “inactive”. Moreover, the outcome in experiment [6] was inactive.

Take `O=C(O)C(F)(F)C(F)(F)C(F)(F)C(F)(F)C(F)(F)C(F)(F)C(F)(F)C(F)(F)C(F)(F)C(F)(F)F`: the Potency entry in experiment [1], in experiment [19], in experiment [3], in experiment [5], in experiment [16] and in experiment [8] was “inactive” each time. The Potency entry in [9], in experiment [10], in experiment [17], in experiment [11], in experiment [12] and in experiment [13] was “inactive” throughout. Also, the molecule was classed as inactive in [6].

Values taken from PubChem BioAssay (Tox21).
